What was measured:
Assay in all cases: log2 ratio of Biotin-Ahx-Ub-VS probe labelling (fragment/DMSO); higher = less target engagement (more negative = stronger competition), active = hit call of the paper (q ≤ 0.05, log2 ratio ≤ -1)
Conditions in all cases: compound concentration: 200 uM; treatment time: 3 h
[1] = target: T1, USP19 (UniProt O94966)
T1 sequence (whole entry): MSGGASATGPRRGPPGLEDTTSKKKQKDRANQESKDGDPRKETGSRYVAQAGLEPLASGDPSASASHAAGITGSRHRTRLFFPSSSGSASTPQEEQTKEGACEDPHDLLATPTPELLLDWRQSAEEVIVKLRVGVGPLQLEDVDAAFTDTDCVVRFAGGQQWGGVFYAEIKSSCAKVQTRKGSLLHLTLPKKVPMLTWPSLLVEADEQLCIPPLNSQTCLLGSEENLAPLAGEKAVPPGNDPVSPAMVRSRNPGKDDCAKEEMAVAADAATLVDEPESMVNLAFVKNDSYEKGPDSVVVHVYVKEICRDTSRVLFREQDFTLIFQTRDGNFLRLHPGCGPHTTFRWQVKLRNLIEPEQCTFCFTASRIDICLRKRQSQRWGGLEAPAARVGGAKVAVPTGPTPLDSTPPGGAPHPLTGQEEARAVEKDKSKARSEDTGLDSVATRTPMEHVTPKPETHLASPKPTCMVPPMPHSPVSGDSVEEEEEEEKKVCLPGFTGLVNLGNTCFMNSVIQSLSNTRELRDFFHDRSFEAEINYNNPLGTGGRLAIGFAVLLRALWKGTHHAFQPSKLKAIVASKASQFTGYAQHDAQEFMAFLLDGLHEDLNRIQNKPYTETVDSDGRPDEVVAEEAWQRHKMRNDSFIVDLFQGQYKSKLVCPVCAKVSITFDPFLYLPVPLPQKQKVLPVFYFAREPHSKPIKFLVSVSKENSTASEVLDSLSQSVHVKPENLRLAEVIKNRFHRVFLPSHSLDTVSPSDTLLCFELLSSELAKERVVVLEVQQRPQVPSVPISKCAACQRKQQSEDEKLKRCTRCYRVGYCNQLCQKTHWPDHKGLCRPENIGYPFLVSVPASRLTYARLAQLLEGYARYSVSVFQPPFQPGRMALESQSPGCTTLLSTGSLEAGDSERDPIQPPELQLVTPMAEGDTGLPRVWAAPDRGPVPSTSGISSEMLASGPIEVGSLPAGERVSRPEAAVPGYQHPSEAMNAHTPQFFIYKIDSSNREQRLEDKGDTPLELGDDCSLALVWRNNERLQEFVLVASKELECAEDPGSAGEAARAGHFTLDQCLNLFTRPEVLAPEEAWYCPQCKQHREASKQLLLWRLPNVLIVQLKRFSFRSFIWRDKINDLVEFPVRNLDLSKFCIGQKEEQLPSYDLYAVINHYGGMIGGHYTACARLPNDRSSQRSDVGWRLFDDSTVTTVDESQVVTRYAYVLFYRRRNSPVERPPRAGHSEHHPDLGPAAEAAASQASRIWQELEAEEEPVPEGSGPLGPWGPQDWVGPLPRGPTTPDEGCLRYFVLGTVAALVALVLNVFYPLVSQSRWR
How it was run: (§1)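 Values give the average log2 ratio of fragment to vehicle, assessed by unpaired t-test on global-median-normalised Spectronaut label-free quantities. Proteins needed ≥2 unique peptides. HEK293T lysate (495 µg per sample) was treated in triplicate with fragment at 200 µM or vehicle for 3 h and then with Biotin-Ahx-Ub-VS at 0.5 µM final for 1 h. Labelled DUBs were NeutrAvidin-enriched, digested and run by diaPASEF LC-MS/MS.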

[2] = target: T2, USP22 (UniProt Q9UPT9)
T2 sequence (whole entry): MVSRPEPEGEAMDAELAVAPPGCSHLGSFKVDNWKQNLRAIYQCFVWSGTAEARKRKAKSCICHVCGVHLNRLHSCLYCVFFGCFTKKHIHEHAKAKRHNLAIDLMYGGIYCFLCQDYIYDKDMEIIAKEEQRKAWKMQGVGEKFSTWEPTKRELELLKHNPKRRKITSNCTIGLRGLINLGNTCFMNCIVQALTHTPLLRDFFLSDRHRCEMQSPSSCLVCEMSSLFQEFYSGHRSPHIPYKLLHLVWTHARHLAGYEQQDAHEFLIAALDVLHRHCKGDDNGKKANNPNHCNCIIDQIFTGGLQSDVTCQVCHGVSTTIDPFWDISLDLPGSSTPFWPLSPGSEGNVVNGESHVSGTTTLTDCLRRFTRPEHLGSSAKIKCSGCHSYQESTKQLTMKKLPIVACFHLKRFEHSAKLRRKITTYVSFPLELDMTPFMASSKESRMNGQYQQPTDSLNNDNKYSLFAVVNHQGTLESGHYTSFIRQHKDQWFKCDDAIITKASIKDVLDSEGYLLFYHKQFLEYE
How it was run: as §1

[3] = target: USP24 (UniProt Q9UPU5)
How it was run: as §1

[4] = target: T3, USP25 (UniProt Q9UHP3)
T3 sequence (whole entry): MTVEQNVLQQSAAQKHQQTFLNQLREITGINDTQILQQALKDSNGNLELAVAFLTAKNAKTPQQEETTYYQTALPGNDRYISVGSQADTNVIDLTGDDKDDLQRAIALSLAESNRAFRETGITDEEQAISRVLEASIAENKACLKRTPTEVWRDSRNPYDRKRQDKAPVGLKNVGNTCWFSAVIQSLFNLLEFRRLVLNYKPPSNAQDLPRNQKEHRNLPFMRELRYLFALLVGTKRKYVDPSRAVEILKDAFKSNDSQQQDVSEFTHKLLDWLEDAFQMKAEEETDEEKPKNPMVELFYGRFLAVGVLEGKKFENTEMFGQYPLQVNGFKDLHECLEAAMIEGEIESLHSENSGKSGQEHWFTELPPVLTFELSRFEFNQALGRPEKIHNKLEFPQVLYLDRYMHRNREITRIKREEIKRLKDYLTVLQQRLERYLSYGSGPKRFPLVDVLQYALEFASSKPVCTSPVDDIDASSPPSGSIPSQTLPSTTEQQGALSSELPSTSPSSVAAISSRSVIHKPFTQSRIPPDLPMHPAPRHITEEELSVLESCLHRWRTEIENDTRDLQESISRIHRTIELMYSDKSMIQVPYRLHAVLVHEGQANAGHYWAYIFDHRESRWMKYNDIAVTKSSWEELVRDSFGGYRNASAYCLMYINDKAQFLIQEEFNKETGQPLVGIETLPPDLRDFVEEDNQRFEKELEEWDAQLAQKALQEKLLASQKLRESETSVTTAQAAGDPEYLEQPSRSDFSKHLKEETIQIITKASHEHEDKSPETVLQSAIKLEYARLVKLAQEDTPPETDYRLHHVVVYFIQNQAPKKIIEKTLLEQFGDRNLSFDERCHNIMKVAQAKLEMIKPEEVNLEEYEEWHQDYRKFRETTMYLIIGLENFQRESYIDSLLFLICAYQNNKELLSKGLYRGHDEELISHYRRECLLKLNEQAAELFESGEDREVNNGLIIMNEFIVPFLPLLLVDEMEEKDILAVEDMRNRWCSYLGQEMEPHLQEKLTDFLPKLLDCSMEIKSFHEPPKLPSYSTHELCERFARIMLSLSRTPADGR
How it was run: as §1

[5] = target: T4, USP28 (UniProt Q96RU2)
T4 sequence (whole entry): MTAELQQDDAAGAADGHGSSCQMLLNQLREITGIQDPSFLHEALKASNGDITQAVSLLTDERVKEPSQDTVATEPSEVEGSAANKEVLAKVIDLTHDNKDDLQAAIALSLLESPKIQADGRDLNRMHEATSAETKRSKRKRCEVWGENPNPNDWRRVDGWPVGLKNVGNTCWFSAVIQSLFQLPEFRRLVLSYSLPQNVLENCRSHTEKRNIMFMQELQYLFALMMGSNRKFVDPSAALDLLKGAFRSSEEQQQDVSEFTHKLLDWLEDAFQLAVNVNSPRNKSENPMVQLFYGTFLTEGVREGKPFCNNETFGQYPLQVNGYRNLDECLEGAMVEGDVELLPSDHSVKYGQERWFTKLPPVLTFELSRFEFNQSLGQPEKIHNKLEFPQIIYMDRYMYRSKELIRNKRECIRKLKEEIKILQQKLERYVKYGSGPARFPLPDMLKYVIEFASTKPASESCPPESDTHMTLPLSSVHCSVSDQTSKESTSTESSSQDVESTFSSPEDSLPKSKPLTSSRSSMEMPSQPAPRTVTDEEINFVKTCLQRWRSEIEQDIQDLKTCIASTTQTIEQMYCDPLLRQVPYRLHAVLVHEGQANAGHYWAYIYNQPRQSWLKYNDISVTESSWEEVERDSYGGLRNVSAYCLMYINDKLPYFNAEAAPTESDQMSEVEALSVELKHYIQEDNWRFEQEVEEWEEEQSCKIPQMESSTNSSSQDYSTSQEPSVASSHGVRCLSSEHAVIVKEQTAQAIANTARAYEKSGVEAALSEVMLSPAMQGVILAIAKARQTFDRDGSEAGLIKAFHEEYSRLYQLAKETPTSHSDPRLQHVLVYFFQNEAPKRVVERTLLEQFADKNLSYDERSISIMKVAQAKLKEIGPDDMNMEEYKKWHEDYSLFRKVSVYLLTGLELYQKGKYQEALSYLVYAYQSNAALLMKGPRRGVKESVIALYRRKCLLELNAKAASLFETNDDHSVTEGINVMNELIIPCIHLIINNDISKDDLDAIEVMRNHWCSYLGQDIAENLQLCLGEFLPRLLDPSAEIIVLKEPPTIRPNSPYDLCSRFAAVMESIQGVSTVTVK
How it was run: as §1

Measured: log2 ratio of Biotin-Ahx-Ub-VS probe labelling

USP24, sequence (Q9UPU5 whole entry): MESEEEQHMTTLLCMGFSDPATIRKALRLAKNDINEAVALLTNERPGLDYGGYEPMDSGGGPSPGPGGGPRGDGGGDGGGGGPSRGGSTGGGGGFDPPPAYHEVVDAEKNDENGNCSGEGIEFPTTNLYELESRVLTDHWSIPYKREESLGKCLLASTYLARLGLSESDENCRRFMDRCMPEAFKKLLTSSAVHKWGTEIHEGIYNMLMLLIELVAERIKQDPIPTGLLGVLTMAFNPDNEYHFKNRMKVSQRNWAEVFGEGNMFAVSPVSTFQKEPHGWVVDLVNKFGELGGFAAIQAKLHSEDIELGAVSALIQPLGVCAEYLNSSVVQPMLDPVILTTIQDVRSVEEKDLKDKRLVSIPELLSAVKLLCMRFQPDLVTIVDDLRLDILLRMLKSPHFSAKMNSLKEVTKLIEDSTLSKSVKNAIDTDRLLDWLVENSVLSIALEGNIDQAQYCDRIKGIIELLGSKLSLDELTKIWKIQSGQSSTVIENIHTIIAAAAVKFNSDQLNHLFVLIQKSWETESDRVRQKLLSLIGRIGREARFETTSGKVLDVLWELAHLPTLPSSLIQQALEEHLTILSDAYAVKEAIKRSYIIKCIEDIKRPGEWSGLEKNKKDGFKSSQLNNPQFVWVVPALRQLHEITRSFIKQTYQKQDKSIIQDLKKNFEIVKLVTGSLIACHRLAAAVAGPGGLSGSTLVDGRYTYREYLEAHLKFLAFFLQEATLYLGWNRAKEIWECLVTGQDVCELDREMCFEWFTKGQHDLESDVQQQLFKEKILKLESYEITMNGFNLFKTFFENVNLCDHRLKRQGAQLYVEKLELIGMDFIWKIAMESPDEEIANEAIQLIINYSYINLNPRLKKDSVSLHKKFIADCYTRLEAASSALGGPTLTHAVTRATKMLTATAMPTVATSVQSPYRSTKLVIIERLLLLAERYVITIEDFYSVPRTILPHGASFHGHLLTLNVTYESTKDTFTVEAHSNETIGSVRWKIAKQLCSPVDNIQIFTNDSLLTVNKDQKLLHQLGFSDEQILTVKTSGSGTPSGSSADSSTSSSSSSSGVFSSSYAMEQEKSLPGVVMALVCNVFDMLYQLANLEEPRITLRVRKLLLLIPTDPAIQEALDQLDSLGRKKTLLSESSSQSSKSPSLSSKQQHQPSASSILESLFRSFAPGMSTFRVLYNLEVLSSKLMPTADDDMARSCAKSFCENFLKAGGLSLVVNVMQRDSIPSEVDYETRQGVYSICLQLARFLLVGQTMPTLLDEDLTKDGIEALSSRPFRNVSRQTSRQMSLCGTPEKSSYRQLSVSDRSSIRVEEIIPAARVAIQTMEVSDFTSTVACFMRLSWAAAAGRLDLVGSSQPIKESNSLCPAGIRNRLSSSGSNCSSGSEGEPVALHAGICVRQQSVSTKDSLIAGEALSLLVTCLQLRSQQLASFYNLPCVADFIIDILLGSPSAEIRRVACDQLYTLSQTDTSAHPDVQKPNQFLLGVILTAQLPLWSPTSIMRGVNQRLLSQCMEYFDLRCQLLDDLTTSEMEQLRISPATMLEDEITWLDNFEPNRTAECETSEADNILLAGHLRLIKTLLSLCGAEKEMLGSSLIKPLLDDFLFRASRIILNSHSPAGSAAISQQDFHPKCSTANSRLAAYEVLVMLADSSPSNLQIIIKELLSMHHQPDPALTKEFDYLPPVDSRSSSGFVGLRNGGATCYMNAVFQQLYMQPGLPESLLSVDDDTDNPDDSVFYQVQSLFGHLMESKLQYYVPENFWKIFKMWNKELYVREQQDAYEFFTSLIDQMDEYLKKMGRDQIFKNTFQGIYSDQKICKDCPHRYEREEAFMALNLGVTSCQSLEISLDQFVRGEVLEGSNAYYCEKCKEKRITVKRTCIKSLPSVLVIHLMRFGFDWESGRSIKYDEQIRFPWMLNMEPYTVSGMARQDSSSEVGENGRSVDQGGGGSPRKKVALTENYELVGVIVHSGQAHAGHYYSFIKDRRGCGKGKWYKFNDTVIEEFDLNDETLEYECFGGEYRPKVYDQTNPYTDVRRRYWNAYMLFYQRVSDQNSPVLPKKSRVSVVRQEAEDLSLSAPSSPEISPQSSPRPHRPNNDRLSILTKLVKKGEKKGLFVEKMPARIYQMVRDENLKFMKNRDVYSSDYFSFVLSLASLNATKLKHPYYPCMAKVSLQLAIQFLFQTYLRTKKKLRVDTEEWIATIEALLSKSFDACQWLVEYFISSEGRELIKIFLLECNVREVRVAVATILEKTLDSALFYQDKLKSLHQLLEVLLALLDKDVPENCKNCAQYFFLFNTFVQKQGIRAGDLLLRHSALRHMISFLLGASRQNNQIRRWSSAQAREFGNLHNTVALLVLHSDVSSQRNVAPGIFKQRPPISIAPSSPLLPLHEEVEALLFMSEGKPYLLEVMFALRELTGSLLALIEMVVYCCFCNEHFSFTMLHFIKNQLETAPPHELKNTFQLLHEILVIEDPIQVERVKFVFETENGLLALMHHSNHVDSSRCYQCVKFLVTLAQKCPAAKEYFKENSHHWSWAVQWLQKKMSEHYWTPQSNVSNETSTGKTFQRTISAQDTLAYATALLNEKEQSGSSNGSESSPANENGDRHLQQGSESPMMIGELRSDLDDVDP

CNC(=O)C1(NC(=O)CCl)CCCCC1
inactive: [1] 0.162 | [2] -0.0396 | [3] 0.0556 | [4] -0.118 | [5] -0.181

Source: the supplement of paper PMC11732987, “Enantioselective OTUD7B fragment discovery through chemoproteomics screening and high-throughput optimisation” (Communications Chemistry, 2025)
